Results published in PubChem BioAssay (NCI).
About 83,000 compounds went through this panel and 20% of them were active in at least one assay; those are over-represented in the sample as a whole.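 How to read the values: 0–100, growth inhibition (40 = 60% inhibited); 0, no net growth; -100 to 0, cell death (-40 = 40% of starting cells died; -100 = all dead).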 A number with no mark means an inactive call. Calls of active or inactive are those of the source.

tested on: SK-OV-3 ovarian; assay: NCI-60 one-dose screen, 48 h (100 = growth as untreated, 0 = no growth, -100 = all killed); details: 10 µM unless noted
Description: Growth inhibition of the SK-OV-3 human tumor cell line is measured as a screen for anti-cancer activity. Cells are grown in 96 well plates and exposed to the test compound for 48 hours. Compounds are tested at a single concentration, which is 10^-5 M for most compounds. The reported endpoint is percent growth (GI% or GIPRCNT), where numbers from 0 - 100% represent growth inhibition, and numbers from -100% - 0 represent cell death. For example, a value of 40 represents 60% growth inhibition. A value of 0 means no net growth occurred over the course of the experiment. A value of -40 indicates 40% of cells at the beginning of the experiment died by the end of the experiment. A value of -100 means all cells are dead at the end of the experiment.
NCI-60 Human Tumor Cell Lines Screen was performed using the standard one-dose NCI protocol, which is described in more detail at https://dtp.cancer.gov/discovery_development/nci-60/default.htm.
Compounds with GIPRCNT values below 10 were considered active. Activity score was based on GIPRCNT using the following formula: […]
Score is 0 for GIPRCNT values of 100 or above, 50 for GIPRCNT values of 0, and 100 for GIPRCNT values of -100.

| SMILES | growth |
| --- | --- |
| CN1CCN(C(=S)SCCCCOc2cc(=O)oc3ccccc23)CC1 | 99.5% |
| COc1ccc(C(=O)Cn2c(C(=O)c3ccc(OC)cc3)nc3ccccc32)cc1 | 67.1% |
| CCOc1c(OC)cc2c(c1O)C(=O)N[C@@H]1[C@@H](O)[C@@H](O)[C@H](O)C[C@@H]21 | 98.1% |
| COc1ccc(CCN(CC(=O)N(CC(N)=O)C2CCC[C@@H]2OCc2ccccc2)C(=O)CN(C(=O)CN(CCc2ccc(Cl)cc2)C(=O)CN(C(=O)CN(C)Cc2ccccc2F)[C@H](C)C2CCCCC2)[C@H](C)C2CCCCC2)cc1OC (stereo not given in full) | 38.4% |
| N=c1c(S(=O)(=O)c2ccccc2)cc2c(=O)n3ccccc3nc2n1CC1CCCO1 (stereo not given) | 99.3% |
| CCN1C(=O)N(CC)C2C1NN=c1s/c(=C\c3ccc(C(F)(F)F)cc3)c(=O)n12 (stereo not given) | 36.5% |
| C=C1C(=O)O[C@H]2[C@H]1CC/C(COC(=O)NCc1ccc(Cn3c(=O)sn(-c4ccc(C#N)cc4)c3=O)cc1)=C\CC[C@@]1(C)O[C@@H]21 | 93.1% |
| COc1ccc(Cn2cc3c(c2-c2ccccc2)CCc2cnoc2-3)cc1 | 21.9% |
| CCOC(=O)c1nn(CC(O)c2ccccc2)c(NC(=O)Nc2cccc(F)c2)c1C (stereo not given) | 107% |
| C=CC(=O)Nc1ccc(Oc2nccc(Nc3nnc(-c4ccc(C)cc4)s3)n2)cc1 | 78% |
| O=C(CI)NC(=O)NC(=O)NCc1ccccc1 | 104% |
| COc1ccc(/C=C/C(=O)c2ccc(NC(=O)CSc3nc4c([nH]3)c(=O)n(C)c(=O)n4C)cc2)cc1OC | 102% |
| O=C(N/N=C\c1cccc([N+](=O)[O-])c1)N/N=C/c1cccc([N+](=O)[O-])c1 | 101% |
| C[C@H](CCCC(=O)NCC#CCN1CCN(C)CC1)[C@H]1CC[C@H]2[C@@H]3CC[C@@H]4CC(=O)CC[C@]4(C)[C@H]3CC[C@]12C | 81.6% |
| c1ccc(CCNc2c3ccccc3nc3ccccc23)cc1 | 62.6% |
| Cc1cccc2c1C[C@@]1(C2=O)C(c2ccc(C(C)(C)C)cc2)=NOS1=O (stereo not given in full) | 98.4% |
| CN(CCC(=O)c1ccccc1)CCC(=O)c1ccccc1 | 99.8% |
| O=C1Nc2ccccc2/C1=C/c1cccn1C(=O)c1ccc(Cl)s1 | 72% |
| C=C(c1ccc(OC)c(/C=C/C(=O)c2ccc3c(c2)OCO3)c1)c1cc(OC)c(OC)c(OC)c1 | 27.4% |
| FC(F)(F)Oc1cccc(-c2cnc3ccc(-c4ccncc4)nn23)c1 | -19.3% (active) |

| SMILES | growth |
| --- | --- |
| COc1cc(/C=N/Nc2ccc(Br)cc2)cc(OC)c1OC | 85.2% |
| CCCCNC(=O)Oc1ccc(/C(=C(/C)Cc2ccc(OC)cc2)c2ccc(OCCN3CCCCC3)cc2)cc1 | 95.5% |
| N#C/C(=C\c1cn(Cc2ccccc2)c2ccccc12)C(=O)Nc1ncc(Cc2ccccc2Cl)s1 | 9.54% (active) |
| Cc1cc2c(cc1C)N(C(=O)CCl)CC(=O)N2 | 68.9% |
| C/C(Cc1ccc(Cl)cc1)=C(\c1ccc(OCCCN(C)C)cc1)c1ccc(OC(=O)Cc2ccccc2)cc1 | 85.6% |
| CC(C)(C)n1cc(-c2ccnc(NCCNS(=O)(=O)c3ccc(O)cc3)c2)c(-c2cccc(O)c2)n1 | 116% |
| O=C1Nc2ccccc2C1(c1c[nH]c2ccccc12)c1c[nH]c2ccccc12 | 72.8% |
| COc1ccc2c(c1)/C(=N/c1n[nH]c(=S)s1)C(=O)N2 | 148% |
| COc1ccc(C[n+]2c3ccccc3n3c4ccc(N)cc4ccc32)c(OC)c1OC | 70% |
| Cc1ccc(C(=O)c2ccc(CC(=O)NN3C(=O)c4ccccc4C3=O)n2C)cc1 | 109% |
| CN1CCN(Cc2ccc(NC(=O)c3cncc(C#Cc4cnc(N)c5ncccc45)c3)cc2C(F)(F)F)CC1 | 2.59% (active) |
| CCOC(=O)C(=CNc1cnc(Nc2ccc(N3CCOCC3)cc2)nc1Oc1ccc(OC)cc1)C(=O)OCC | 55.5% |
| CCOC(=O)c1c(C)nc2c(c1N)/C(=C/c1ccc(OC)cc1)C(=O)N2Cc1ccccc1 | 90.5% |
| NC1=Nc2cc(OCCCCN3Cc4ccccc4C3)c(OCC3CC3)cc2C12CCCC2 | 93.4% |
| COc1ccc(C(=O)/C=C/c2ccc(N3CCCCC3)cc2)cc1OC | 107% |
| NC(N)=NS(=O)(=O)c1ccc(NC2=C(I)C(=O)c3ncccc3C2=O)cc1 | 87.8% |
| CC(=O)OC[C@]12CC[C@@H]([C@@H](C)c3nnc(-c4ccncc4)o3)[C@@H]1[C@H]1CC[C@@H]3[C@@]4(C)CC[C@H](OC(C)=O)C(C)(C)[C@@H]4CC[C@@]3(C)[C@]1(C)CC2 | 90.7% |
| Fc1ccc2[nH]cc(-c3nc(-c4c[nH]c5ccncc45)cs3)c2c1 | 63.1% |
| CC1=CCC(OC(=O)C(C)(C)CC(O)(C(C)O)C(O)C2(C)C=CC(Cc3ccc(C(C)C)cc3)(C(C)C)CC2)(C(C)C)CC1 (stereo not given) | 107% |
| CCO/C=N/C1=C(C#N)C(c2ccc(F)cc2)c2sc3c(F)cccc3c2O1 (stereo not given) | 46.9% |
